{
  "source": "PubChem BioAssay AID720651",
  "about": "(The Scripps Research Institute Molecular Screening Center, 2013)",
  "assay": "binds r(CAG) RNA repeats in late stage dose response, late-stage follow-up, biochemical, fluorescence, dose response, powder samples (AID 720651)",
  "conditions": "r(CAG) RNA TO-PRO-1 dye displacement",
  "note": "Some of the results follow. Active and inactive are the calls of the source. The rule behind the calls is not given here.",
  "data": [
    {"smiles": "Cc1noc(NS(=O)(=O)c2ccc(NC(=O)c3oc4ccc(F)cc4c3C)cc2)c1C", "values": [
      {"measurement": "IC50", "value": "1260 nM (active)"}
    ]}
  ]
}
